Some of the results follow. Activity calls are given as the source filed them. Rule as the data show it: active = inhibition above about 50%; inactive = the rest.
target: Apelin receptor (Homo sapiens) (UniProt P35414); experiment: apelin receptor inhibitors, beta-arrestin readout – cell-based, luminescence, single concentration, uHTS hits, confirmation (AID 2766); conditions: APJ beta-arrestin recruitment, antagonist mode, at 20 µM, stronger effect = higher value
Sequence (P35414 whole entry, looked up): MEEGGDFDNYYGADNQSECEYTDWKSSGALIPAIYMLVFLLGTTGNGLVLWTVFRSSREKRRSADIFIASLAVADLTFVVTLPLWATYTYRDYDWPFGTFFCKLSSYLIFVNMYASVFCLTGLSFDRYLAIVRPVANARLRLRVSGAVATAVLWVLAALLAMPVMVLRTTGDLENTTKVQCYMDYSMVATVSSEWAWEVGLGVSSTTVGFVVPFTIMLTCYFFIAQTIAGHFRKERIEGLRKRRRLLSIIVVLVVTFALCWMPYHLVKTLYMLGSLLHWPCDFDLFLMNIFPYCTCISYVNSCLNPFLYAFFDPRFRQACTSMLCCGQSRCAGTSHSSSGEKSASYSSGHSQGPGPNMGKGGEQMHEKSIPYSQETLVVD

Structure (SMILES) | inhibition
O=c1ccc2c(-c3ccccc3S(=O)(=O)O)c3ccc(O)c(O)c3oc-2c1O | 69.9% (active)
CC1CC2=C(CC1/C=N/NC(N)=S)C(C)(C)CCC2 (centres undefined) | 103% (active)
O=C(CCc1nc2ccccc2c(=O)[nH]1)OCC(=O)c1cccc(Cl)c1 | 37.2% (inactive)
COc1cc(/C=C(\C#N)c2nc3c(s2)CC(C)CC3)ccc1O (centres undefined) | 44.7% (inactive)
Oc1ccc(N=Nc2nccs2)c(O)c1 | 79.8% (active)
O=[N+]([O-])c1c(NCCO)cc(Sc2nc3ccccc3s2)c2nonc12 | 105% (active)
CC(=O)/C(=N\Nc1ccc(Cl)cc1Cl)Sc1cccc2cccnc12 | 78% (active)
CN1/C(=c2/s/c(=C3/C(=O)N(c4ccccc4)NC3=Nc3ccccc3)n(C)c2=O)C(C)(C)c2ccccc21 | 55.3% (active)
O=[N+]([O-])c1cc(Cl)cc(/C=N/NC(=S)Nc2cc(S(=O)(=O)N3CCOCC3)ccc2Cl)c1O | 62.4% (active)
COc1ccc(NC(=O)/C(Cl)=C(/Cl)S(=O)Cc2ccc(C)cc2)cn1 (centres undefined) | 106% (active)
O=C1Nc2ccc([N+](=O)[O-])cc2C1=Nc1cccc(CO)c1 | 72.5% (active)
Cc1csc(NC(=S)Nc2cccc(Cl)c2)n1 | 55.8% (active)
O=C1Nc2ccc(Br)cc2/C1=N/N=C/C1=C(N2CCOCC2)C(=C\c2ccccc2)/CC1 | 75.1% (active)
O=C(CSc1cccc2cccnc12)N/N=C/c1cccnc1 | 43.5% (inactive)
O=[N+]([O-])c1ccccc1S(=O)(=O)Nc1cccc2cccnc12 | 4.57% (inactive)
O=C(CCl)NNc1cccc(Cl)n1 | 145% (active)
COc1cc(/C=N\NC(=O)CNC(=O)c2cccc([N+](=O)[O-])c2)ccc1O | 2.71% (inactive)

Structure (SMILES) | inhibition
CC(=O)Nc1ccc(NC(=O)c2sc3nc4c(c(-c5ccc(C)cc5)c3c2N)CCC4)cc1 | 5.53% (inactive)
COc1cccc2sc(Nc3nc(C)c(C(C)=O)s3)nc12 | 94% (active)
CCOC(=O)c1cnc(Nc2nc3ccccc3o2)nc1CSC(=S)N1CCCCC1 | -22.6% (inactive)
S=C(NNC(=S)NC1CC2CCC1C2)NC1CC2C=CC1C2 (centres undefined) | 49.1% (inactive)
COC(=O)c1ccc(NCC(=O)c2ccccc2)cc1 | 63.5% (active)
Cc1cccc(-n2c(O)c(C=Nc3ccccc3N)c(=O)[nH]c2=O)c1 | 8.93% (inactive)
Cc1cc(/C=N/Nc2ccc([N+](=O)[O-])cn2)c(C)n1-c1cccc(C(=O)O)c1 | 75.3% (active)
CSCCC(NC(=O)COc1ccccc1)C(=O)OCC(=O)c1cc2ccccc2o1 (centres undefined) | 87.8% (active)
CN(C)S(=O)(=O)c1cccc(NC(=S)N/N=C/C(=O)c2ccccc2)c1 | 52.4% (active)
COc1cc(NS(=O)(=O)c2ccc3ccccc3c2)c2ncccc2c1 | -7.35% (inactive)
CC(CN1CCOCC1)OC(=O)c1ccc(C(C)(C)C)cc1 (centres undefined) | 26.5% (inactive)
COc1cc(/C=C2/SC(=S)N(Cc3ccccc3)C2=O)cc(OC)c1O | 94.7% (active)
CCc1ccc2c(c1)C1(NN=C(c3ccccc3)S1)C(=O)N2 (centres undefined) | 42.9% (inactive)
Cc1cccc2cc3c(N)c(C(=O)N4CCCc5ccccc54)sc3nc12 | 47.9% (inactive)
COc1ccc(CS(=O)/C(Cl)=C(/Cl)C(=O)Nc2ccc(OC)nc2)cc1 (centres undefined) | 100% (active)
CC(C)OC(=O)CN1C(=O)C(=O)c2ccccc21 | 158% (active)
CC(=O)C1=C(O)C(=O)N(c2ccc(S(N)(=O)=O)cc2)C1c1ccccc1F (centres undefined) | 43.9% (inactive)

Source: PubChem BioAssay AID2766 (Sanford-Burnham Center for Chemical Genomics, 2010)
